Screening results as filed in PubChem.
aDG glyco up: alpha-DG glycosylation activation; Pro5-aDG cells, alpha-DG glycosylation AlphaScreen (IIH6); 0% Pro5, 100% B10-LARGE cell signal; activation, % at 10 µM; actives 0.22% (n = 360,000); AID 624168;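 active means activation of at least 8% versus controls, or a plate z-score of at least 8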;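 further: Pro5 are CHO cells carrying HIG-tagged alpha-DG that lacks glycosylation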
ADAM17 inh: inhibits human ADAM17. AID 720648. recombinant ADAM17, EDANS/DABCYL FRET peptide cleavage. actives 0.83% (n = 370,000). P78536. inhibition, % at 6.95 µM;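 active means inhibition above the mean of compounds lying between control limits plus 3 SD, set per campaign, cut at about 8.5% in these data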;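 further: 0% = DMSO-only wells as the low control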
Target sequence (P78536 215-824 limits assumed): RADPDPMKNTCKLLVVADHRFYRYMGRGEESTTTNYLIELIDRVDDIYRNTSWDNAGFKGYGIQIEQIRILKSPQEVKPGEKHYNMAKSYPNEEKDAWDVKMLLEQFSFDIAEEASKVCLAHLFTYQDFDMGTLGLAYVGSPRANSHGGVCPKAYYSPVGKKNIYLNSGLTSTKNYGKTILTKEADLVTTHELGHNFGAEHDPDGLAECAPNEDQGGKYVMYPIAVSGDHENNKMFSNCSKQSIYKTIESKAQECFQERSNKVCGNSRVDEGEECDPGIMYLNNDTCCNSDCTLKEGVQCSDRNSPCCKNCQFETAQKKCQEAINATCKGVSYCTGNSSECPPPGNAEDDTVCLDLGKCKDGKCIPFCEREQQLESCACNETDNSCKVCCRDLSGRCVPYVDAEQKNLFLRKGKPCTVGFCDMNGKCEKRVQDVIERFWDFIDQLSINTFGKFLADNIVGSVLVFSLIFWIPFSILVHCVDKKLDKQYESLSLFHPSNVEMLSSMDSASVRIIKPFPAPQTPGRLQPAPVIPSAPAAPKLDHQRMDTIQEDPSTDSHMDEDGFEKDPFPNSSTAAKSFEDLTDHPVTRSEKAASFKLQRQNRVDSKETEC
GRIN3A LBD mod: modulates the human NR3A ligand-binding domain. NR3A LBD differential scanning fluorimetry, Tm shift; 0% = protein alone, 100% = glycine-bound protein. Tm shift relative to glycine control, % at 25 µM. actives 2.5% (n = 340,000);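 active means melting temperature shift of at least 10% of the positive control shift, at one fixed dose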
FAS-TE inh: FAS thioesterase (human) inhibition; actives 0.67% (n = 360,000); inhibition, % at 15 µM; recombinant FAS-TE, OMFH fluorogenic substrate, fluorescence endpoint;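 active means compounds whose normalised, plate-corrected inhibition of enzyme fluorescence in the single-dose primary screen is 50% or more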;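 further: 0% = DMSO with enzyme and 100% = substrate without enzyme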
ADAM10 inh: ADAM10 inhibition, QFRET primary screen | inhibition, % at 7 µM | actives 0.62% (n = 370,000) | O14672 | recombinant ADAM10, EDANS/DABCYL FRET peptide cleavage, 3 h;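 active means inhibition above a per-campaign cutoff equal to the mean of compounds falling between control-based bounds plus 3 SD, cut at about 20% in these data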;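 further: 0% = DMSO wells while the 100% control is not disclosed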
ADAM10 confirm: confirmation of inhibitors of human ADAM10. shares compounds with ADAM10 inh. ADAM10 QFRET peptide cleavage, EDANS fluorescence. inhibition, % at 6.95 µM. actives 1% (n = 2,100);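 active means inhibition above about 20% chosen separately for each screening run, limit read from the data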;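 further: 0% = DMSO wells and 100% = marimastat wells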
ADAM17 counter: counter-screen for ADAM10 exosite inhibitors: inhibitors of human ADAM17. shares compounds with ADAM10 inh. inhibition, % at 6.95 µM. ADAM17 QFRET peptide cleavage, EDANS fluorescence. actives 0.5% (n = 2,100);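 active means mean triplicate inhibition above the solvent-only control wells' mean plus 3 SD, cut at about 12% in these data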;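 further: 0% = DMSO wells and 100% = marimastat wells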
* marks the source's active call; other numbers are inactive results. In the library only some 4% were active in any assay of this set; here they are far more common.

What do the screens show for `O=C(Nc1ccc(-c2nc3cccnc3s2)cc1)c1cccnc1Cl`?
aDG glyco up: 0.0; ADAM17 inh: -27.7; GRIN3A LBD mod: 1.4; FAS-TE inh: -2.1; ADAM10 inh: -68.7

Results for COc1ccc(S(=O)(=O)N2CCN(C(=S)NC3CCCCC3)CC2)cc1 ?
aDG glyco up: -0.2; ADAM17 inh: -1.8; GRIN3A LBD mod: -0.2; FAS-TE inh: -3.7; ADAM10 inh: 1.1

How did O=C(c1ccc(C#CC2(O)CCCCC2)cc1)N1CCN(C(c2ccccc2)c2ccccc2)CC1 do in these assays?
aDG glyco up: 0.0; ADAM17 inh: 3.5; GRIN3A LBD mod: 12.2*; FAS-TE inh: 15.7; ADAM10 inh: 25.0*; ADAM10 confirm: 6.4; ADAM17 counter: 2.1

What do the screens show for `COc1ccccc1NCC(O)COc1ccc(C(C)(C)C)cc1` (stereo not given)?
aDG glyco up: -0.1; ADAM17 inh: 5.4; GRIN3A LBD mod: -7.5; FAS-TE inh: 29.0; ADAM10 inh: 21.2*; ADAM10 confirm: 1.5; ADAM17 counter: 0.9

What do the screens show for `Cc1ccc(OCc2nnc(SCC(=O)Nc3ccc(OCc4ccccc4)cc3)n2-c2ccc(Cl)cc2)cc1`?
ADAM17 inh: -1.3; ADAM10 inh: -2.8

Results for CC(=NNC(=S)Nc1ccccc1)c1ccccn1 ?
aDG glyco up: -0.7; ADAM17 inh: 13.4*; FAS-TE inh: -1.9; ADAM10 inh: 26.0*; ADAM10 confirm: 47.5*; ADAM17 counter: 42.6*

Results for CC(C)(C)c1nn(-c2ccccc2)c2[nH]c(=O)c(C=O)cc12 ?
aDG glyco up: -0.1; ADAM17 inh: -1.6; GRIN3A LBD mod: 0.2; FAS-TE inh: -3.2; ADAM10 inh: 77.6*; ADAM10 confirm: 4.9; ADAM17 counter: 2.3

Results for COc1c(F)c(F)c(C(=O)Nc2ccccc2N2CCN(C(C)=O)CC2)c(F)c1F ?
aDG glyco up: -0.1; ADAM17 inh: -1.6; GRIN3A LBD mod: 0.2; FAS-TE inh: -3.1; ADAM10 inh: 2.2

How did CCC(C)NC(=O)c1cccc(OCc2c(C)noc2C)c1 (stereo not given) do in these assays?
aDG glyco up: 0.0; ADAM17 inh: -0.3; GRIN3A LBD mod: 0.4; FAS-TE inh: -8.4; ADAM10 inh: -1.2

Results for COc1cc(/C=N/OCC(=O)Nc2ccc(OC(F)F)cc2)ccc1OCc1ccccc1 ?
aDG glyco up: 0.0; ADAM17 inh: 1.5; GRIN3A LBD mod: -6.3; FAS-TE inh: 32.5; ADAM10 inh: 23.1*; ADAM10 confirm: 11.2; ADAM17 counter: 3.9

How did CC(C)CCNC(=O)C(c1ccc(O)cc1)N(Cc1cccs1)C(=O)C1COc2ccccc2O1 (stereo not given) do in these assays?
aDG glyco up: 0.7; ADAM17 inh: 7.8; GRIN3A LBD mod: -2.9; FAS-TE inh: 14.7; ADAM10 inh: 22.3*; ADAM10 confirm: 6.4; ADAM17 counter: 1.8

What do the screens show for `Clc1ccccc1CNc1ncnc2nc[nH]c12`?
aDG glyco up: 0.0; ADAM17 inh: -4.8; GRIN3A LBD mod: -1.2; FAS-TE inh: -13.1; ADAM10 inh: -8.3

Results for O=C1NC[C@H](CC2CCCCC2)N(CCc2cccc3ccccc23)C1=O ?
aDG glyco up: 0.0; ADAM17 inh: -0.1; FAS-TE inh: 7.2; ADAM10 inh: 1.9

What do the screens show for `Cc1cc(Cl)ccc1NC(=O)CN1CCC(C(O)(c2ccccc2)c2ccccc2)CC1`?
aDG glyco up: 1.0; ADAM17 inh: 8.7*; GRIN3A LBD mod: -14.2; FAS-TE inh: 35.1; ADAM10 inh: 26.2*; ADAM10 confirm: 2.4; ADAM17 counter: 1.5

What do the screens show for `NC(=O)c1ccccc1N/C=C/C(=O)c1ccc(Cl)cc1Cl`?
aDG glyco up: 0.5; ADAM17 inh: -47.4; GRIN3A LBD mod: -5.8; FAS-TE inh: 9.5; ADAM10 inh: -126.6

How did Oc1ccc(F)cc1-c1cc(-c2ccc3c(c2)OCCO3)n[nH]1 do in these assays?
aDG glyco up: 1.0; ADAM17 inh: 6.8; GRIN3A LBD mod: 3.5; FAS-TE inh: 24.1; ADAM10 inh: 23.3*; ADAM10 confirm: 6.8; ADAM17 counter: 3.5

What do the screens show for `CCc1ccc(NC(=O)c2ccc(F)c(S(=O)(=O)N(CC)c3ccccc3)c2)cc1`?
aDG glyco up: 1.6; ADAM17 inh: 3.2; GRIN3A LBD mod: 2.4; FAS-TE inh: 22.5; ADAM10 inh: 20.2*; ADAM10 confirm: 2.6; ADAM17 counter: 0.0

What do the screens show for `NC(=O)CSc1nnc(-c2ccco2)n1-c1ccccc1`?
aDG glyco up: -0.1; ADAM17 inh: 0.2; GRIN3A LBD mod: -1.0; FAS-TE inh: -2.7; ADAM10 inh: 8.3

Results for Cc1ccccc1-n1nc(-c2ccc(N)cc2)cc1N ?
aDG glyco up: -0.1; ADAM17 inh: 5.8; GRIN3A LBD mod: -3.8; FAS-TE inh: -5.1; ADAM10 inh: 41.9*; ADAM10 confirm: 3.1; ADAM17 counter: -0.1

What do the screens show for `Cc1ccccc1C(=O)NNC(=S)Nc1cccc(C(F)(F)F)c1`?
aDG glyco up: -0.2; ADAM17 inh: 8.7*; GRIN3A LBD mod: -8.1; FAS-TE inh: -6.0; ADAM10 inh: 25.1*; ADAM10 confirm: 3.8; ADAM17 counter: 1.3

Results for CN(C)c1ccc(C(CNC(=O)c2ccccc2F)c2c[nH]c3ccccc23)cc1 (stereo not given) ?
aDG glyco up: -0.6; ADAM17 inh: 5.8; GRIN3A LBD mod: -12.1; FAS-TE inh: 18.0; ADAM10 inh: 11.3

Results for COc1ccc(C(=O)O[C@@H]2CCC[C@@]3(C(=O)N(Cc4ccccc4)c4ccccc43)[C@H]2NC(=O)CCc2ccccc2)cc1OC ?
ADAM17 inh: 8.2; ADAM10 inh: 20.4*; ADAM10 confirm: 4.7; ADAM17 counter: 1.6

How did O=C(NNC(=O)c1cc(-c2cccc(Br)c2)nc2ccccc12)c1csc(N2CCOCC2)n1 do in these assays?
aDG glyco up: 0.1; ADAM17 inh: 6.8; GRIN3A LBD mod: -3.2; FAS-TE inh: 18.2; ADAM10 inh: 21.9*; ADAM10 confirm: 9.5; ADAM17 counter: 2.5

What do the screens show for `COc1ccc(S(=O)(=O)N2CCN(CC(=O)c3ccc(O)c(O)c3)CC2)cc1`?
aDG glyco up: 0.1; ADAM17 inh: -1.9; GRIN3A LBD mod: 2.5; FAS-TE inh: -7.2; ADAM10 inh: 21.9*; ADAM10 confirm: 1.6; ADAM17 counter: 0.5

How did COc1ccc2c(c1)OC[C@H]1[C@H]2N2C(=O)CN(Cc3ccccc3)C(=O)[C@@]2(C)[C@H]1c1ccccc1 do in these assays?
aDG glyco up: 0.1; ADAM17 inh: 7.9; GRIN3A LBD mod: -1.7; FAS-TE inh: 48.6; ADAM10 inh: 22.9*; ADAM10 confirm: 3.9; ADAM17 counter: 1.4
